Consider 13 compounds from ChEMBL document CHEMBL3433997, “St. Jude Leishmania screening dataset” (2016).

What all share (format): functional
Experiment [1] addresses Solute carrier family 2, facilitated glucose transporter member 1 (Homo sapiens) (UniProt P11166). Briefly: ST_JUDE_LEISH: Cytotoxicity at 2uM final concentration against transgenic Leishmania Mexicana promastigotes LmGLUT1 that are glucose transport deficient and complemented with the human glucose transporter GLUT1. Activity is measured by DNA content using SYBR green in vitro.

Experiment [2] addresses Hexose transporter 1 (Plasmodium falciparum) (UniProt O97467). Nature of the experiment: ST_JUDE_LEISH: Cytotoxicity at 2uM final concentration against transgenic Leishmania Mexicana promastigotes LmPfHT that are glucose transport deficient and complemented with the Plasmodium falciparum hexose transporter. Activity is measured by DNA content using SYBR green in vitro.
For experiment [3], the target named is Glucose transporter (Leishmania mexicana) (UniProt O61059). Briefly: ST_JUDE_LEISH: Cytotoxicity at 2uM final concentration against transgenic Leishmania Mexicana promastigotes LmGT2 that are glucose transport deficient and complemented with the L. Mexicana glucose transporter 2. Activity is measured by DNA content using SYBR green in vitro.

Chain of Solute carrier family 2, facilitated glucose transporter member 1 (Homo sapiens) (P11166 whole entry): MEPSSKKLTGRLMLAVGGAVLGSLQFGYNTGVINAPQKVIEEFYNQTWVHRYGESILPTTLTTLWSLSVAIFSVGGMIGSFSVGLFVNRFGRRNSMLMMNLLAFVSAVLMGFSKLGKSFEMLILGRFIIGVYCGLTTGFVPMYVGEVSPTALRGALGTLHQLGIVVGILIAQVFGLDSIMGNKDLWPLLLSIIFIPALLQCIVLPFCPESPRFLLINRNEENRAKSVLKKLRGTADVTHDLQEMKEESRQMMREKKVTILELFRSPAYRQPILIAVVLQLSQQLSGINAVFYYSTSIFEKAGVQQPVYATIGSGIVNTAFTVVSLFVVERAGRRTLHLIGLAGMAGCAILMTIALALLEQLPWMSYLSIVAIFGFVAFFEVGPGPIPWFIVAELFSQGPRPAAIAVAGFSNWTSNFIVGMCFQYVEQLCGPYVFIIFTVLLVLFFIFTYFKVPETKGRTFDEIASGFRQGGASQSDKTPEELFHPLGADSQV

For the compound `CCCc1cc(NC2CCN(C)CC2)nc(Nc2ccc(C)cc2)n1`, the inhibition is 5.35% in experiment [1], 3.28% in experiment [2] and 2.46% in experiment [3].

Take `O=C(Nc1cc(Cl)cc(Cl)c1)Nc1ccccc1C(=O)NC1CCCCC1`: the inhibition is -0.12% in experiment [1], -1.94% in experiment [2] and 0.23% in experiment [3].

For the compound `CCC[C@@H]([C@@H](CC1CCCCC1)C(=O)N[C@@H](CCOC(=O)NCC)C(=O)Nc1nccs1)N(O)C=O`, the inhibition in experiment [1] turned out to be 8.61%; in experiment [2], 10.3%; in experiment [3], 9.7%.

With `Cc1cc(NC(=O)c2ccco2)ccc1OC1CCN(Cc2ccccc2)CC1`, the inhibition in experiment [1] turned out to be 0.52%; in experiment [2], 4.72%; in experiment [3] it was 1.9%.

For the compound `COc1ccc2[nH]c(-c3ccccc3)cc(=NN=Cc3ccncc3)c2c1`, the inhibition was 3.48% in experiment [1], 3.17% in experiment [2] and 5.54% in experiment [3].

For `CN(C)CCNc1cc(-c2ccc3ccccc3c2)nc2ccccc12`, the inhibition in experiment [1] is 1.3%; in experiment [2], 2.94%; in experiment [3], -0.48%.

As for `COc1cc2nc(NCCn3ccnc3C)nc(NCCc3ccccc3)c2cc1OC`, the results for the inhibition in experiment [1], in experiment [2] and in experiment [3] were 1.91%, 1.02% and 2.18%, respectively.

With `COc1cccc(CNC(=O)c2ccnc(-c3cccc(CN(C)C4CCN(C)CC4)c3)c2)c1`, the inhibition was -0.04% in experiment [1], -0.18% in experiment [2] and 1.78% in experiment [3].

`Cn1nccc1C(=O)NCCNCc1cccc(-c2cccc(-c3nc4cc(C(F)(F)F)ccc4[nH]3)c2)c1`: the inhibition is 2.84% in experiment [1], 1.83% in experiment [2] and 0.31% in experiment [3].

For `N#Cc1ccc(CNCCCCCCNCc2ccc(C#N)c3ccccc23)c2ccccc12`, the inhibition in experiment [1] was found to be 2.15%; in experiment [2], 1.12%; in experiment [3], 2.53%.

`CC1CN(C(=O)c2sc3ccccc3c2Cl)CC(C)O1` (centres undefined): the inhibition in experiment [1] was -2.33%; in experiment [2], 0.96%; in experiment [3], 0.74%.

For `CC(C)Nc1nc(NCCc2c[nH]cn2)nc(NCc2ccc(Cl)c(Cl)c2)n1`, the inhibition was 3.82% in experiment [1], 0.13% in experiment [2] and -0.25% in experiment [3].

`CCCCCCCOc1ccc(NC(=O)Nc2ccc(Cn3ncc(N4CCCNCC4)c(Cl)c3=O)cc2)cc1`: the inhibition in experiment [1] is -2.91%; in experiment [2], -0.57%; in experiment [3], -1.59%.
